Pf growth 96h = P. falciparum growth inhibition at 96 hour, primary screen for plastid delayed-death inhibitors | P. falciparum luciferase reporter growth, 96 h | 320,000 tested, 6.9% active | AID 504834 | Potency, µM (doses to about 28.7 µM), for inactives: at the top dose activity change, negative = inhibition, most hits filed as inhibitors; also: % is scaled to controls: 0 for no effect and ±100 for the full control effect
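Compounds incubated with erythrocytes infected by luciferase-expressing P. falciparum (2% hematocrit, 0.05% parasitemia final) for 96 hours, 37 C in 5% CO2. Growth inhibition scored as decreased luciferase luminescence.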
Sm TGR inh = inhibitors of Schistosoma mansoni thioredoxin glutathione reductase; purified TGR, DTNB reduction, TNB absorbance 405 nm; Potency, µM (top dose mostly 114 µM), for inactives: top-dose activity change, negative = inhibition, hits mostly inhibitors; 360,000 tested, 3% active; also: % is scaled to controls: 0 for no effect and ±100 for the full control effect; nearly all actives have a fitted effect of over 60% in size
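Kinetic colorimetric format: TGR-catalysed, NADPH-driven DTNB reduction monitored via TNB absorbance. Enzyme dispensed at 20 nM; compound exposure 15 min at room temperature before reaction start.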
Pf growth 48h = P. falciparum growth inhibition at 48 hours (one generation); P. falciparum luciferase growth in erythrocytes, 48 h; Potency, µM (highest dose often 28.7 µM), inactives show top-dose activity change, negative = inhibition, usual class: inhibitors; 310,000 tested, 5.9% active; also: % is scaled to controls: 0 for no effect and ±100 for the full control effect
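Cell-based growth assay: transgenic P. falciparum expressing firefly luciferase, cultured in red cells within RPMI 1640 containing 0.5% w/v Albumax, 24 mM bicarbonate and gentamycin. A drop in luciferase activity indicates inhibition.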
SARS PLP yeast = inhibitors of SARS-CoV papain-like protease in yeast; 330,000 tested, 0.19% active; S. cerevisiae expressing SARS-CoV PLpro, growth rescue; Potency, µM (series often up to 32.9 µM), for the others: top-dose activity, positive = growth rescue, actives largely listed as activators; AID 485353; calls by dose curve; also: 0% is about no effect; nearly all actives have a fitted effect of over 55% in size
The depositor's hits bear a star; ? = inconclusive; nt = no result given; ! = not active in a repeat; [ ] = dose if it differs, or a comment. Compounds with a hit are over-represented: about 12% of the library has one in this group of screens. Unless noted, calls follow the shape of the dose curve; as a rule, active = well fitted curve in the direction sought with a large enough effect; inconclusive = small, poorly fitted or top-dose-only effect, or another doubt; inactive = no such curve, though single readings can be large; an effect the other way counts as inactive or inconclusive. Potency is read from the fitted curve at half-maximal effect.

SMILES	Pf growth 96h	Sm TGR inh	Pf growth 48h	SARS PLP yeast
CCCCn1c(=O)c(C=Nc2ccc(Cl)cc2)c(O)n(Cc2ccco2)c1=O	9.3µM*	1%	8.3µM*	2%
C[C@H](CCCC(C)(C)O)[C@H]1CC[C@H]2[C@@H]3CC=C4C[C@@H](O)CC[C@]4(C)[C@H]3CC[C@]12C	-6%	nt	2%	nt
O=C(NC1CCCCC1)c1cc(S(=O)(=O)N2CCCCC2)ccc1N1CCOCC1	?	-5%	?	2%
COc1cc(/C=C/C(=O)O)cc(S(=O)(=O)NCc2ccco2)c1OC	?	32µM*	10%	1%
CC(NC(=O)c1cccnc1)C(c1cccs1)N1CCN(C)CC1 (stereo not drawn)	-12%	6%	nt	10%
Cn1c(=O)c2c(nc(N3CCN(Cc4ccccc4)CC3)n2CCCc2ccccc2)n(C)c1=O	6.6µM*	6%	3.7µM*	6%
O=C(CN1CCOCC1)N1CCc2ccccc2C(c2ccccc2)C1 (stereo not drawn)	?	-29%	-24%	7%
COc1ccc(OC)c(NC(=O)CSC2=C(C#N)C(c3ccco3)C3=C(CCCC3=O)N2)c1 (stereo not drawn)	-4%	-25%	9.3µM*	4%
O=C(Nc1cccnc1)c1ccc(NS(=O)(=O)c2cc([N+](=O)[O-])ccc2Cl)cc1	1%	32µM*	1%	0%
COc1ccc2sc(N(Cc3cccnc3)C(=O)c3ccc4c(c3)OCCO4)nc2c1	nt	-1%	nt	nt
CN(C(=O)c1ccc(NC(=O)C2CCCN(C(=O)OC(C)(C)C)C2)cc1)C1CCC1 (stereo not drawn)	nt	nt	nt	11%
Cc1onc(-c2c(F)cccc2Cl)c1C(=O)Nc1sc2c(c1C#N)CCC(C(C)(C)C)C2 (stereo not drawn)	?	4%	6.6µM*	-10%
COc1cc(-c2noc(C)c2C(=O)NCCc2c[nH]c3ccccc23)cc(OC)c1OC	15µM*	-33%	?	8%
Cc1ccc(OCCCCn2nnc3sc4c(c3c2=O)CCC(C)C4)cc1 (stereo not drawn)	nt	-10%	nt	nt
CCC(C)(C)C1CCC(=NNc2nc3ccccc3[nH]2)CC1 (stereo not drawn)	10µM*	-14%	10µM*	8%
Cc1ccc(-n2c3c(c(=O)[nH]c2=O)C(NC(=O)c2ccccc2C)(C(F)(F)F)C(=O)N3)cc1 (stereo not drawn)	nt	0%	nt	nt
O=C(/C=C/c1ccco1)Nc1sc2c(c1C(=O)O)CCC2	65%	40µM*	38%	-21%
COc1ccc(N(C)C(=O)c2cc(S(=O)(=O)N3CCc4ccccc43)cn2C)c(OC)c1	nt	-12%	nt	nt
COc1ccc(CCN2CC(C(=O)NCc3ccc(F)cc3)CC2=O)cc1OC (stereo not drawn)	7%	18%	6%	1%
COc1ccc(C(=O)NC(=S)Nc2ccc3oc(=O)ccc3c2)cc1	34%	-1%	9%	9%
COC(=O)C1=C(C)NC(C)=C(C(=O)OCC(C)C)C1c1ccccc1[N+](=O)[O-] (stereo not drawn)	2.4µM*	nt	7.6µM*	nt
Cc1cc(C)c(C)c(OCCCCN(C)Cc2ccccc2)c1	13µM*	-13%	?	-7%
O=[N+]([O-])c1ccccc1OCCNCc1ccccc1	14%	-13%	99%	5%
Nc1cccc2c1C(=O)N(C(=O)/C=C/c1cccc(F)c1)C2=O	25%	6.3µM*	20%	-2%
O=C(OCc1nc2ccc(Cl)cc2n1CCO)c1ccccc1	4%	18µM*	-1%	16%
SMILES	Pf growth 96h	Sm TGR inh	Pf growth 48h	SARS PLP yeast
CCOC(=O)N1CCC(Nc2c(-c3ccc(C)cc3)c(=O)c2=O)CC1	3%	-7%	-1%	-6%
CCOc1ccc(S(=O)(=O)N(C)c2ccc(OCC(=O)NCC3CCCCC3)cc2)cc1	nt	nt	nt	-8%
COc1ccc(CCNC(=O)c2ccc(CNS(=O)(=O)c3cccc(Cl)c3)cc2)cc1OC	-19%	-2%	26%	-1%
CCc1ccc(NC(=O)C2CCCN(S(=O)(=O)c3cnc[nH]3)C2)cc1 (stereo not drawn)	?	-11%	-6%	1%
Cc1nn(-c2ccc3nncn3n2)c(C)c1CCC(=O)Nc1ccc(OC(F)(F)F)cc1	nt	1%	nt	nt
CSCCC(NS(=O)(=O)c1ccc2c(c1)OCCO2)C(=O)N(C)Cc1ccccc1F (stereo not drawn)	?	-3%	12µM*	-6%
O=C(O)c1cccc(-n2cccc2/C=C\[N+](=O)[O-])c1	?	?	?	0%
Cc1ccccc1-n1c(=O)cc(NCc2ccc3c(c2)OCO3)[nH]c1=O	?	11%	9.3µM*	12%
CCOc1ccc(Br)cc1S(=O)(=O)NCCN1CCCC1	-2%	7%	nt	-2%
CCN(CC)c1ccc(NC(=O)CN2CCN(S(=O)(=O)c3cc(Cl)ccc3OC)CC2)cc1	nt	5%	10µM*	3%
CCN(C(=O)c1cc2c(=O)[nH]c3ccc(C)cc3c2s1)c1ccc(OC)cc1	5.2µM*	14%	?	0%
Cc1ccc(NC(=O)c2oc3c(c2C)-c2[nH]ncc2CC3)c(Cl)c1	nt	-12%	nt	nt
Cc1nn2c(c1-c1ccc(Cl)cc1)N=C(c1ccco1)CC2c1ccccc1 (stereo not drawn)	17µM*	20%	?	-14%
Cc1ccc(N=Cc2cc(Cc3ccccc3Cl)cc([N+](=O)[O-])c2O)c(O)c1	-20%	11µM*	45%	-18%
O=C(NCc1ccc2[nH]c3c(c2c1)CCCC3)N1CCOCC1	?	35µM*	?	-2%
Cc1cccc(OCC(=O)NCC(=O)N/N=C/c2ccc(O)cc2O)c1	?	4%	10µM*	7%
C=CCn1c(SCC(=O)Nc2ccc(C(=O)O)cc2)nc2scc(-c3ccccc3)c2c1=O	nt	nt	nt	-30%
O=C(NC1CCCCC1)C(c1ccc(O)cc1)N(CC1CCCO1)C(=O)C1COc2ccccc2O1 (stereo not drawn)	7.4µM*	3%	nt	0%
Cc1cccc(NC(=O)c2c(N)sc3c2CCC(C)C3)c1 (stereo not drawn)	nt	-24%	nt	nt
CCN(CC)Cc1cc(NC2=NS(=O)(=O)c3ccccc32)ccc1OC(=O)C(C)C	nt	5%	nt	-3%
CC1(C)CC(C#N)(N2CCOCC2)CCO1 (stereo not drawn)	nt	13µM*	21%	nt
COc1ccc(N(C)C(=O)C2CCN(S(=O)(=O)c3cccc4nonc34)CC2)c(OC)c1	9.3µM*	-11%	?	-2%
CCOc1ccc(-c2ncncc2-c2ccc(OC)cc2)c(O)c1	?	0%	7.4µM*	-10%
N#Cc1nc(-c2ccco2)oc1NCc1cccnc1	67%	89µM*	-10%	-9%
Cn1nnnc1SCC1=C(C(=O)O)N2C(=O)[C@@H](NC(=O)[C@@H](O)c3ccccc3)[C@@H]2SC1	-13%[12.8 µM]	nt	-3%[12.8 µM]	nt
COc1ccc(-c2cc(C(F)(F)F)nc(SCCC(=O)Nc3cc(C)ccc3O)n2)cc1	nt	7%	nt	nt
COc1ccccc1CNC(=O)CCCCn1c(=O)c2ccccc2n(Cc2ccccc2C)c1=O	nt	-8%	nt	nt
COc1cccc(-c2nc(-c3ccccc3)c(-c3ccccc3)[nH]2)c1OCC(=O)O	183%	-23%	?	6%
O=[N+]([O-])c1c(Nc2ccc(O)cc2)cc(Cl)c2nonc12	-24%	0.32µM*	nt	-10%

High-throughput results (PubChem BioAssay)
